Measurements from the supplement of paper PMC11732987, “Enantioselective OTUD7B fragment discovery through chemoproteomics screening and high-throughput optimisation” (Communications Chemistry, 2025).
Values without a mark were called inactive.

Key:
Assay in all cases: log2 ratio of Biotin-Ahx-Ub-VS probe labelling (fragment/DMSO); higher = less target engagement (more negative = stronger competition), active = hit call of the paper (q ≤ 0.05, log2 ratio ≤ -1)
Conditions in all cases: compound concentration: 200 uM; treatment time: 3 h
[1] = compound: CC(C)CN(C1CC1)C(=O)CCl
In short: (§1)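 The table lists average log2 ratios of fragment over vehicle, from an unpaired t-test on global-median-normalised Spectronaut label-free quantities. Proteins with ≥2 unique peptides were used. Samples were HEK293T lysate (495 µg) treated in triplicate with fragment at 200 µM or vehicle for 3 h, then with Biotin-Ahx-Ub-VS (0.5 µM final) for 1 h, with labelled DUBs NeutrAvidin-enriched and run by diaPASEF LC-MS/MS.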

[2] = compound: CC(NC(=O)CCl)c1cccs1
In short: as §1

[3] = compound: CC1CCCCC1NC(=O)CCl
In short: as §1

[4] = compound: CC1CCCCN1C(=O)CCl
In short: as §1

[5] = compound: CC1CN(CC(C)O1)C(=O)CCl
In short: as §1

[6] = compound: CN(C1CCCCC1)C(=O)CCl
In short: as §1

[7] = compound: Cc1cc(NC(=O)CCl)no1
In short: as §1

[8] = compound: Cc1cccc(NC(=O)CCl)c1
In short: as §1

[9] = compound: Cc1nc(NC(=O)CCl)sc1C
In short: as §1

[10] = compound: Cc1nnc(NC(=O)CCl)s1
In short: as §1

[11] = compound: Cl.Cc1ncsc1CNC(=O)CCl
In short: as §1

[12] = compound: ClCC(=O)N1CCCCCCC1
In short: as §1

[13] = compound: ClCC(=O)NC1(CCCC1)C#N
In short: as §1

[14] = compound: ClCC(=O)NCC1CCC1
In short: as §1

[15] = compound: ClCC(=O)NCC1CCCO1
In short: as §1

[16] = compound: ClCC(=O)NCc1ccco1
In short: as §1

[17] = compound: ClCC(=O)Nc1cccc(Cl)c1
In short: as §1

Chain of UniProt Q70CQ2 (Q70CQ2 whole entry): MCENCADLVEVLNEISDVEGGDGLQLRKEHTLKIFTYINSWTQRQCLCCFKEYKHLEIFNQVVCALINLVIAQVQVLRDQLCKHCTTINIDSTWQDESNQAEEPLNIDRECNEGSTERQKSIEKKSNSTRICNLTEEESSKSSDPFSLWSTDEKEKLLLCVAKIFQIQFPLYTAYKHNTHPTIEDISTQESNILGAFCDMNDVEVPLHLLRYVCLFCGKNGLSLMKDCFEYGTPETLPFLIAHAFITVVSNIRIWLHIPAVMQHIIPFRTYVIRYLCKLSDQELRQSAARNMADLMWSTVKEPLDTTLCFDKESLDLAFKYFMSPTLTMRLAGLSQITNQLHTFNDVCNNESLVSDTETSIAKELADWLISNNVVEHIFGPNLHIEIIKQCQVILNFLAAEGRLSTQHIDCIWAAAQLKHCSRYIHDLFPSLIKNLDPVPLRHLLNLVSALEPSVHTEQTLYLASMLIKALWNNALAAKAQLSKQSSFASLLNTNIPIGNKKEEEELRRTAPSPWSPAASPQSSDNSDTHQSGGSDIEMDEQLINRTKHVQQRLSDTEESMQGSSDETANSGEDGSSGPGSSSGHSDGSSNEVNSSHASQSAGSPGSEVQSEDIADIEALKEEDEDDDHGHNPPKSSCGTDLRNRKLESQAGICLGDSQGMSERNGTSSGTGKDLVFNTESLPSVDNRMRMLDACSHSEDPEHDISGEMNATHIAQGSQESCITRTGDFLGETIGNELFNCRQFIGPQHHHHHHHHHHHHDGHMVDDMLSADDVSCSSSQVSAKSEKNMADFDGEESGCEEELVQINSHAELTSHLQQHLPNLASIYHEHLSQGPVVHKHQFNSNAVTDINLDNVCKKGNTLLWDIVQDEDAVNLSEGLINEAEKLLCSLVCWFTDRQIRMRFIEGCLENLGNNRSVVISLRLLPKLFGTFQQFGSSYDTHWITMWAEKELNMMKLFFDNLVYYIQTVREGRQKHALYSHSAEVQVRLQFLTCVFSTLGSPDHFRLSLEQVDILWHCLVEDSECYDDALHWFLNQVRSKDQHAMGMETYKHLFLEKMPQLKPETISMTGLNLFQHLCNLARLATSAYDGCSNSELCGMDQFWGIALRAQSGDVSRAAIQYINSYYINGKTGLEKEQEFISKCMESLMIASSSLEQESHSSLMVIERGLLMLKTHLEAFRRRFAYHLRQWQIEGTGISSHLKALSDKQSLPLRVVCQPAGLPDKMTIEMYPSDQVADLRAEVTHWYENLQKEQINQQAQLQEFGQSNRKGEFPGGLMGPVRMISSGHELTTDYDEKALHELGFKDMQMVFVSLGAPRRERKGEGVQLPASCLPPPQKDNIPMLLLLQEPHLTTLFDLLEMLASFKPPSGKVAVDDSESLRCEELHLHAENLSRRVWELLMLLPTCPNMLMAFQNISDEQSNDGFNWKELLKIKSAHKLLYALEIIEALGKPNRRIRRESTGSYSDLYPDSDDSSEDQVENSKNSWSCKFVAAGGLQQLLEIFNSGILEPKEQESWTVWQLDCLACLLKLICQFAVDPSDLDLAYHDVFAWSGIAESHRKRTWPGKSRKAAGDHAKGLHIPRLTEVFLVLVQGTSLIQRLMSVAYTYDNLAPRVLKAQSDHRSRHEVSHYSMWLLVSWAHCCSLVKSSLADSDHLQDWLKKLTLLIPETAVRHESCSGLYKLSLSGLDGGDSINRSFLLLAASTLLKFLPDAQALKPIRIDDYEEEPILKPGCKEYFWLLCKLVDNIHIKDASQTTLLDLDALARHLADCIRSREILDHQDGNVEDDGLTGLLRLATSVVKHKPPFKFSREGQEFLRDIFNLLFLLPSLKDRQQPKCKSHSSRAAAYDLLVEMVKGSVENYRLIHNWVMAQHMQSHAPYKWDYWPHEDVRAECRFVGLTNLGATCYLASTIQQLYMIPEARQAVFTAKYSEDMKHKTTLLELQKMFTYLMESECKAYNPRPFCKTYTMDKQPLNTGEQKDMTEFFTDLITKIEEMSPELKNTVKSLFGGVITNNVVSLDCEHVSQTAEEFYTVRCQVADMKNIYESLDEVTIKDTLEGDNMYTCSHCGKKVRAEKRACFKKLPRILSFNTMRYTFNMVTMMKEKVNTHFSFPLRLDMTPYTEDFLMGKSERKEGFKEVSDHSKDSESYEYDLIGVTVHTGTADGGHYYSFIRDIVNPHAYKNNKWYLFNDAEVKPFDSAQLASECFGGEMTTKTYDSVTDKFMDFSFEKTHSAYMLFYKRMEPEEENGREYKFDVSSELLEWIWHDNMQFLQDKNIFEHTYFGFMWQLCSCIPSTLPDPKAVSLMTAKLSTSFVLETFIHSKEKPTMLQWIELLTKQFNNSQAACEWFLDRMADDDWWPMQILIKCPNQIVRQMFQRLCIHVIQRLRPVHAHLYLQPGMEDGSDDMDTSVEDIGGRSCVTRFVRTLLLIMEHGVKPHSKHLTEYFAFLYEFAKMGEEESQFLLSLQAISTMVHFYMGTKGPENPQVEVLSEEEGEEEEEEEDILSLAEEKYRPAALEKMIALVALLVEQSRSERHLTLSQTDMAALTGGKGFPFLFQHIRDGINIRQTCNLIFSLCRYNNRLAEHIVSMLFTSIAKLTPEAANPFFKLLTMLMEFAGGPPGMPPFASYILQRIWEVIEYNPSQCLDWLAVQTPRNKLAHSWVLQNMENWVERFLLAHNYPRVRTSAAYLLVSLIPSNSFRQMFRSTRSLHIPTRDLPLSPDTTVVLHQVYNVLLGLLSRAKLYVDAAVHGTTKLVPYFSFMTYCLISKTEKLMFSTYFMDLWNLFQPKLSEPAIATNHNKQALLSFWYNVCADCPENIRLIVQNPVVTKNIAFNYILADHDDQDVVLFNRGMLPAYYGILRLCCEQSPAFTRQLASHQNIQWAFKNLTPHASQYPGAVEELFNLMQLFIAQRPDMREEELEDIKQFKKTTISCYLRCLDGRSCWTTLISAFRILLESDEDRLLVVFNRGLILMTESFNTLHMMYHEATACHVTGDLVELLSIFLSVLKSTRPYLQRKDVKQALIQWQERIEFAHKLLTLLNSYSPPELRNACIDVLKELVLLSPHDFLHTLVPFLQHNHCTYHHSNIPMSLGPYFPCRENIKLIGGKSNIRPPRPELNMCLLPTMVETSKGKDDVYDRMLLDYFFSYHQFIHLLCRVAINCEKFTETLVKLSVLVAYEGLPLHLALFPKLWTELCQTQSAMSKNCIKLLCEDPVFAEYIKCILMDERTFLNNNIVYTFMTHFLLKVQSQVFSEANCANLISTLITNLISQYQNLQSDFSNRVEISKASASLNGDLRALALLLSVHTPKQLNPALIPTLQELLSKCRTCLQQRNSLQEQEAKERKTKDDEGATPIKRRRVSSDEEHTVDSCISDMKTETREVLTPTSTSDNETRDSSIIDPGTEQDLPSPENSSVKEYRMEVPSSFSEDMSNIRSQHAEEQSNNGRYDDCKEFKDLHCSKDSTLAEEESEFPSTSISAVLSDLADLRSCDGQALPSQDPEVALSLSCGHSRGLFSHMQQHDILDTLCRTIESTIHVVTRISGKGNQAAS
Chain of UniProt O15372 (O15372 whole entry): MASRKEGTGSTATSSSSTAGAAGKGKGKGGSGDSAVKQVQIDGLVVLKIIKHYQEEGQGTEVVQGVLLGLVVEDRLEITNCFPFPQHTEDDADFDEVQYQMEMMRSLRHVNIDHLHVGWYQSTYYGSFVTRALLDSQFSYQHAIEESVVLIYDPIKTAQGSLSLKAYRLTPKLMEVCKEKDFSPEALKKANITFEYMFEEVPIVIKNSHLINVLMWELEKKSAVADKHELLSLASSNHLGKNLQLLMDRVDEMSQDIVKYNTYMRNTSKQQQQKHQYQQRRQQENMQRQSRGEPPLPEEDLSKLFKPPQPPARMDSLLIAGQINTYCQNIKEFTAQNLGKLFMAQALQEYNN
Chain of UniProt Q8TE49 (Q8TE49 whole entry): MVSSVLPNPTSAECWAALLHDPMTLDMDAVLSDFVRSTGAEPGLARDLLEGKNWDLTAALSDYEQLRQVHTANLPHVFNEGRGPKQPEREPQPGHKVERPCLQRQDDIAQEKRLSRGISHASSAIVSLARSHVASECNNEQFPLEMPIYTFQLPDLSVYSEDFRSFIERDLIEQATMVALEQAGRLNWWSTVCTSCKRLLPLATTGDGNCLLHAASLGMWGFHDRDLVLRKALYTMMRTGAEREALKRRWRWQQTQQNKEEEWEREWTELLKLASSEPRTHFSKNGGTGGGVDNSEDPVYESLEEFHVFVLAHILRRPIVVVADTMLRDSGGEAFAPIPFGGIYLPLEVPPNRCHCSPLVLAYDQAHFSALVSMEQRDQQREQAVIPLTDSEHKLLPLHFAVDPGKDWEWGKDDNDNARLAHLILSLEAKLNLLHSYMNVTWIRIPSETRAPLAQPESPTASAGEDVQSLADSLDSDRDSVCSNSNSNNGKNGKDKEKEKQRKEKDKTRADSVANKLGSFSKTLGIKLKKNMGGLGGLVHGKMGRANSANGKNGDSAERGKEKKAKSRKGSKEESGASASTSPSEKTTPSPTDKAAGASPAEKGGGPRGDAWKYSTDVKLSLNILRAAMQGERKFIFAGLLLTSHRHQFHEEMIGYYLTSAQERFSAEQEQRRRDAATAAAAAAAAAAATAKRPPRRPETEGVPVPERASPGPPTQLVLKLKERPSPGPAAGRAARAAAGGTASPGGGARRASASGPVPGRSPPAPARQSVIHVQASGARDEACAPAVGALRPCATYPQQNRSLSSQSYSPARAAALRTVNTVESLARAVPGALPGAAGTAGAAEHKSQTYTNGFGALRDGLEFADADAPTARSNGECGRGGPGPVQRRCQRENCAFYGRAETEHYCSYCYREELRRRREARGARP

| Target | log2 ratio of Biotin-Ahx-Ub-VS probe labelling [1] | log2 ratio of Biotin-Ahx-Ub-VS probe labelling [2] | log2 ratio of Biotin-Ahx-Ub-VS probe labelling [3] | log2 ratio of Biotin-Ahx-Ub-VS probe labelling [4] | log2 ratio of Biotin-Ahx-Ub-VS probe labelling [5] | log2 ratio of Biotin-Ahx-Ub-VS probe labelling [6] | log2 ratio of Biotin-Ahx-Ub-VS probe labelling [7] | log2 ratio of Biotin-Ahx-Ub-VS probe labelling [8] | log2 ratio of Biotin-Ahx-Ub-VS probe labelling [9] | log2 ratio of Biotin-Ahx-Ub-VS probe labelling [10] | log2 ratio of Biotin-Ahx-Ub-VS probe labelling [11] | log2 ratio of Biotin-Ahx-Ub-VS probe labelling [12] | log2 ratio of Biotin-Ahx-Ub-VS probe labelling [13] | log2 ratio of Biotin-Ahx-Ub-VS probe labelling [14] | log2 ratio of Biotin-Ahx-Ub-VS probe labelling [15] | log2 ratio of Biotin-Ahx-Ub-VS probe labelling [16] | log2 ratio of Biotin-Ahx-Ub-VS probe labelling [17] |
| --- | --- | --- | --- | --- | --- | --- | --- | --- | --- | --- | --- | --- | --- | --- | --- | --- | --- |
| USP4 (UniProt Q13107) | 0.153 | 0.162 | -0.162 | -0.204 | -0.321 | -0.349 | -0.155 | -0.256 | 0.0368 | -0.309 | -0.0374 | -0.0039 | -0.169 | 0.0544 | 0.132 | -0.0646 | -0.558 |
| USP48 (UniProt Q86UV5) | -0.00536 | -0.0207 | -0.24 | -0.338 | -0.249 | -0.456 | -0.25 | -0.217 | -0.179 | -0.251 | 0.0264 | -0.519 | -0.56 | -0.21 | -0.0126 | -0.405 | -0.545 |
| USP47 (UniProt Q96K76) | -0.233 | -0.0445 | 0.00775 | -0.363 | 0.145 | -0.299 | -0.276 | -0.708 | -0.108 | -0.366 | 0.0602 | -0.137 | 0.0163 | -0.243 | -0.458 | -0.679 | -0.241 |
| EIF3H (UniProt O15372) | -0.185 | 0.239 | -0.385 | -0.0794 | -0.144 | 0.0605 | 0.0219 | 0.0847 | 0.0871 | 0.0591 | 0.337 | 0.342 | -0.198 | -0.00227 | 0.038 | 0.206 | 0.176 |
| USP54 (UniProt Q70EL1) | 0.0698 | 0.582 | 0.646 | 0.245 | 0.658 | 0.179 | 0.204 | 0.439 | 0.226 | 0.528 | 0.34 | -0.205 | 0.194 | 0.336 | 0.0874 | 0.439 | 0.681 |
| USP25 (UniProt Q9UHP3) | -0.0734 | -0.0952 | -0.722 | -0.62 | -0.368 | 0.0415 | -0.392 | -0.444 | -0.307 | -0.446 | -0.133 | -0.102 | -0.276 | -0.149 | 0.0208 | -0.419 | -1.21 (active) |
| USP42 (UniProt Q9H9J4) | 0.361 | -0.342 | -0.295 | -0.305 | -0.42 | -0.0896 | 0.113 | 0.381 | 0.125 | 0.374 | 0.49 | 0.0331 | -0.72 | -0.299 | -0.0821 | -0.125 | 0.584 |
| USP15 (UniProt Q9Y4E8) | -0.00677 | 0.017 | -0.0215 | -0.269 | -0.339 | -0.338 | -0.104 | -0.325 | -0.245 | -0.374 | -0.116 | -0.163 | -0.364 | -0.255 | 0.0921 | -0.327 | -0.77 |
| USP34 (UniProt Q70CQ2) | -0.0417 | -0.172 | -0.119 | -0.00177 | -0.247 | -0.0987 | -0.256 | -0.0637 | -0.0566 | -0.451 | -0.0758 | -0.0409 | -0.0189 | 0.000583 | 0.219 | -0.146 | -0.774 |
| UniProt Q8TE49 | -0.309 | -0.893 | -1.99 (active) | -0.301 | -0.547 | -0.46 | -0.679 | -0.769 | -0.452 | -0.537 | -0.377 | -0.312 | -1.15 (active) | -0.802 | -0.46 | -0.215 | -1.29 (active) |
| OTUD4 (UniProt Q01804) | 0.0776 | -0.761 | -0.763 | -0.46 | -0.413 | -0.109 | 0.0839 | -0.0534 | -0.136 | 0.02 | -0.0939 | -0.131 | -2.71 (active) | -0.397 | 0.0366 | -0.354 | -0.972 |
| USP14 (UniProt P54578) | -0.0633 | 0.0378 | -0.306 | -0.639 | -0.518 | -0.00359 | -0.188 | -0.184 | 0.051 | -0.437 | -0.178 | -0.0389 | -0.0892 | 0.0427 | 0.00941 | -0.0561 | -0.675 |
